Cycloheximide cs: affects cycloheximide protein synthesis inhibition readout, counter-screen. cell reporter, cycloheximide protein synthesis inhibition counterscreen. max response, %. 300,000 tested, 12% active. AID 2314; in the data active means max response mostly above about 13%, no sharp cut-off; inactive means mostly below about 14%; further: read at 38.3 µM for the half of the compounds with a filed dose; 0% is about no effect
HCV inh: blocks hepatitis C virus | 340,000 tested, 3.4% active | Potency, µM (top dose mostly 41.8 µM), without a hit: at the highest dose activity change, negative = inhibition, actives largely listed as inhibitors | Huh7.5.1 HCVcc-Cre infection, luciferase reporter, 44 h; further: potency means the concentration at half of the fitted maximal effect; on the % scale 0 is the no-effect control and ±100 the full control effect
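After 44 h co-culture of compound, cells and HCVcc-Cre (~0.5 moi), substrate is added for 15 min at room temperature and luciferase measured over 15 sec. Cells were seeded at 1,000/well and pre-cultured 4 h.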
Pf growth 96h: inhibits malaria parasite growth, 96 h. 320,000 tested, 6.9% active. Potency, µM (titrated, usually from 28.7 µM), inactives show top-dose activity change, negative = inhibition, actives largely listed as inhibitors. P. falciparum luciferase reporter growth, 96 h. AID 504834; further: potency means the concentration at half of the fitted maximal effect; on the % scale 0 is the no-effect control and ±100 the full control effect
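Two-generation exposure (96 h) targets delayed-death phenotype. Reporter parasites carrying integrated firefly luciferase, in red cells at 2% hematocrit and 0.05% parasitemia final, kept at 37 C, 5% CO2; luminescence loss indicates inhibition.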
Shiga inhibitor: Shiga toxin inhibition; 290,000 tested, 9.2% active; Vero cells, Shiga toxin protein synthesis inhibition reporter; inhibition, % at 38.7 µM; in the data active means inhibition mostly above about 28%, no sharp cut-off; inactive means mostly below about 43%; further: 0% is about no effect
HCMV inh: blocks human cytomegalovirus replication. 410,000 tested, 4.5% active. HFF cells, HCMV-luciferase reporter, 72 h; stronger effect = lower value. activity change, negative = inhibition, % at 57.5 µM; in the data active means activity change below about -60%; inconclusive means no clear call, values can overlap the other calls; inactive means above about -39%; further: on the % scale 0 is the no-effect control and ±100 the full control effect
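Cell-based, HFFs, 1000 cells/well, 16 h 37C; cpds in DMSO + HCMV-luc, MOI 1 PFU/cell; 72 h 37C; OneGlo luminescence after 5 min RT; norm. to buffer vs Salinomycin 10uM.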
Pf growth 48h: inhibits P. falciparum growth in the first generation, 48 h. P. falciparum luciferase growth in erythrocytes, 48 h. Potency, µM (top dose mostly 28.7 µM), for inactives: top-dose activity change, negative = inhibition, hits mostly inhibitors. 310,000 tested, 5.9% active; further: potency means the concentration at half of the fitted maximal effect; on the % scale 0 is the no-effect control and ±100 the full control effect
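Growth was read as firefly luciferase luminescence after a 48 h, 37 C, 5% CO2 exposure of compounds to reporter-bearing P. falciparum cultures (0.1% parasitemia, 2% hematocrit final) in Albumax-supplemented RPMI 1640.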
Starred values were filed as active, the others as inactive; [ ] = dose if it differs, or a comment. Sampled rows, rich in hits. Any-hit rate of the full collection: about 21%. Unless noted, the call rests on the fitted dose curve; in most records, active means well fitted inhibition curve with a large enough effect; inconclusive means small, poorly fitted or top-dose-only effect, or another doubt; inactive means no such curve, though single readings can be large or run the other way.

Results for CN(C)c1cccc(C(=O)N2CCC(c3c[nH]c4ccccc34)(c3c[nH]c4ccccc34)CC2)c1 ?
HCMV inh: 13

How did OCC[N+]12CCC(CC1)C(C(O)(c1ccccc1)c1ccccc1)C2 (configuration not stated) do in these assays?
Cycloheximide cs: -2; HCV inh: -15%; Pf growth 96h: -38%; Shiga inhibitor: 15; HCMV inh: 25; Pf growth 48h: inconclusive

What do the screens show for `Cc1ccccc1NC(=O)/C(C#N)=C/c1ccc(Cl)cc1Cl`?
HCMV inh: 4

Results for O=c1cc(-c2ccc(F)cc2F)[nH]c2ccccc12 ?
Cycloheximide cs: -1; HCV inh: 1%[8.37 µM]; Pf growth 96h: 0%; Shiga inhibitor: -8; Pf growth 48h: 11%

How did CC(=O)c1sc2nsc(SCCN3CCCC3)c2c1N do in these assays?
Cycloheximide cs: 20*; HCV inh: -2%; Pf growth 96h: inconclusive; Shiga inhibitor: 31; HCMV inh: inconclusive; Pf growth 48h: inconclusive

What do the screens show for `CC(C)c1ccc(CNC(=O)c2ccc(N3CCCC3)c(NC(=O)NCc3ccc(F)cc3)c2)cc1`?
HCMV inh: -20

What do the screens show for `Cc1cc(C)c(S(=O)(=O)Nc2ccc3oc4c(c3c2)CCCC4)cc1C`?
HCMV inh: 3

What do the screens show for `CC(C)OC(=O)CSc1nnc(CNc2cccc(Cl)c2)n1C`?
Cycloheximide cs: 0; HCV inh: 13%; Pf growth 96h: inconclusive; Shiga inhibitor: 16; HCMV inh: 73; Pf growth 48h: inconclusive

Results for CCc1ccc(NC(=O)CCNC(=O)N2C[C@H]3C[C@@H](C2)c2cccc(=O)n2C3)cc1 ?
Cycloheximide cs: 27*; HCV inh: -12%; Pf growth 96h: 4%; Shiga inhibitor: 31*; HCMV inh: 37; Pf growth 48h: 10%

How did Cc1cc(-c2cc(C(=O)O)c3ccccc3n2)c(C)s1 do in these assays?
Cycloheximide cs: 14; HCV inh: 19%; Pf growth 96h: 1.7µM*; Shiga inhibitor: 18; HCMV inh: 7; Pf growth 48h: 16%

What do the screens show for `COc1ccc(C(=O)OCC(=O)N(C)C2CCS(=O)(=O)C2)cc1S(=O)(=O)N(C)Cc1ccccc1` (configuration not stated)?
HCV inh: 1%; Pf growth 96h: inconclusive; HCMV inh: -21; Pf growth 48h: -9%

How did CC(C)Sc1cc(N2CCCC2)nc(-c2ccccc2)n1 do in these assays?
Cycloheximide cs: -3; HCV inh: inconclusive; Pf growth 96h: inconclusive; Shiga inhibitor: 8; HCMV inh: -26; Pf growth 48h: inconclusive

Results for CCCc1cc(=O)oc2c3c(cc(OCC(=O)NCCN4CCOCC4)c12)OC(C)(C)CC3 ?
Cycloheximide cs: -3; HCV inh: inconclusive; Pf growth 96h: 9.3µM*; Shiga inhibitor: -6; HCMV inh: -18; Pf growth 48h: inconclusive

What do the screens show for `Cc1ccc(-c2nnc(SCC(N)=O)nc2-c2ccc(C)cc2)cc1`?
Cycloheximide cs: -2; HCV inh: -1%; Pf growth 96h: -14%; Shiga inhibitor: 19; HCMV inh: inconclusive; Pf growth 48h: -15%

Results for CCOC(=O)c1c(NC(=O)CN(CC)CC)sc2c1CCC2 ?
Cycloheximide cs: -2; HCV inh: inconclusive; Pf growth 96h: 33%; Shiga inhibitor: -10; HCMV inh: 76; Pf growth 48h: 12µM*

How did C[C@H]1CN([C@@H](C)CO)C(=O)CCCn2cc(nn2)CO[C@@H]1CN(C)S(=O)(=O)c1ccccc1F do in these assays?
HCMV inh: 2

Results for COc1ccccc1C1C(C(N)=O)=C(C)Nc2nc(-c3ccccc3Cl)nn21 (configuration not stated) ?
Cycloheximide cs: -6; HCV inh: 13%; Pf growth 96h: inconclusive; Shiga inhibitor: -19; HCMV inh: -9

How did Cc1ccc(C(=O)Nc2ccc3nccnc3c2)cc1 do in these assays?
Cycloheximide cs: 24*; HCV inh: 3%; Pf growth 96h: 383%; Shiga inhibitor: 48*; HCMV inh: -10; Pf growth 48h: 264%

Assay outcomes deposited in PubChem BioAssay by National Center for Advancing Translational Sciences (NCATS).
